This is a sample that favours compounds with a hit; in the whole collection about 4.6% have one here.
D1 PAM: potentiators of human D1 dopamine receptor; HEK293 TREx D1 cells, calcium flux, dopamine EC20 potentiation; potentiation, % at 10 µM; 0.036% of 360,000 active; AID 504651; in the data active = potentiation above about 30%; also: 0% is about no effect
TRHR enhancer: allosterically enhances the human TRH receptor | P34981 | TRHR cells, fluo-8 calcium fluorescence, EC20 TRH enhancement | enhancement, % at 2 µM | 0.66% of 360,000 active | AID 493056; in the data active = enhancement above about 30%; also: 0% is about no effect
Target sequence (P34981 whole entry, looked up): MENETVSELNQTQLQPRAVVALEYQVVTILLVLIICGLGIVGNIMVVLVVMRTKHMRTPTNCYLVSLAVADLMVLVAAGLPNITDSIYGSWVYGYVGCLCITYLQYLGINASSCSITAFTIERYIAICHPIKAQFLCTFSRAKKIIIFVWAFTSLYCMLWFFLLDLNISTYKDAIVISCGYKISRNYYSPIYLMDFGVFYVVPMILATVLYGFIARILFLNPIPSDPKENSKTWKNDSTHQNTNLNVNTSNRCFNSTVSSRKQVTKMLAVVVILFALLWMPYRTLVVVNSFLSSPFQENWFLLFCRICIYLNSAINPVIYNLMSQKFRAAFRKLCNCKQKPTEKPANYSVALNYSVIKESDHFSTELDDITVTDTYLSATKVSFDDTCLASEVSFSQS
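TRHR-expressing cells loaded with fluo-8 calcium dye were read kinetically (ex 480/em 530) during compound addition, then stimulated with an EC20 of TRH (10 nM final). Enhancement of the Gq-mediated intracellular calcium response was scored.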
TRHR agonist: agonists of human TRH receptor. 0.18% of 360,000 active. activation, % at 2 µM. TRHR cells, calcium flux fluo-8, FDSS agonist mode; also: 0% is about no effect
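Agonist-mode FDSS calcium read (Ex 480/Em 530, 1 s cycles) in 1536-well TRHR cells with fluo-8 dye, after 10-cycle baseline and 23 nL compound addition; TRH at EC20 (10 nM final) added afterwards for the enhancer phase.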
D1 antag: antagonists of human D1 dopamine receptor | 3.2% of 360,000 active | AID 504652 | activity change, negative = inhibition, % at 10 µM | HEK293 TREx D1 cells, calcium flux, dopamine EC80; active compounds read low | P21728; in the data active = activity change below about -30%; also: % is scaled to controls: 0 for no effect and ±100 for the full control effect
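Tetracycline-induced HEK293 T-REx cells with force-coupled D1 receptor were loaded with a no-wash calcium dye. Compound was added after a 10 s baseline and read kinetically for 180 s; EC80 dopamine was then added and calcium flux followed another 180 s.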
D1 agonist: human D1 receptor agonism | HEK293 T-REx D1 cells, calcium flux, agonist mode | activation, % at 2 µM | 1% of 360,000 active | AID 504660; also: 0% is about no effect
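Agonism was scored from calcium flux recorded over 180 s (1 read/s) after pintool compound addition, following a 10-cycle baseline. Cells were inducible force-coupled HEK293 TREx D1, plated overnight at 30 C and loaded with no-wash calcium dye.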
* = called active by the depositor; . = no result given; ! = not confirmed by another sample. Rule as the data show it, unless noted: active = activation above about 30%; inactive = the rest.

SMILES | D1 PAM | TRHR enhancer | TRHR agonist | D1 antag | D1 agonist
O=C(NCCN1CCN(c2ccccc2F)CC1)C1COc2ccccc2C1 (stereo unspecified) | -5 | 6 | 0 | -57* | -2
O=C(Nc1csc([N+](=O)[O-])c1)Nc1ccccc1Cl | -9 | -4 | 0 | -31* | 13
CCCOc1ccc(C(=O)Nc2ccc(CN3CCOCC3)cc2)cc1 | -3 | -6 | 1 | -10 | 11
COC(=O)C1=C(C)NC(=O)NC1c1cccc(OC)c1OCc1ccccc1 (stereo unspecified) | -2 | 6 | 0 | 5 | 0
CCOc1ccc(Sc2cc(C(=O)NC(C)c3ccccc3)c3ccccc3n2)cc1 (stereo unspecified) | -3 | -6 | 1 | -30* | -3
CC1CCCCN1S(=O)(=O)Cc1ccccc1Cl (stereo unspecified) | -12 | -4 | 0 | -87* | 0
CCc1cc(C(=O)Nc2sc(C)c(CC)c2C#N)no1 | 1 | 11 | 0 | 1 | 0
Cc1ccc(Cl)c(OCCCN(C)Cc2ccccc2)c1 | -3 | 5 | 1 | -55* | 7
Cn1cc(S(=O)(=O)N2CCOCC2)cc1C(=O)Nc1cccc(Cl)c1 | -9 | -12 | -1 | 2 | 3
CC1CCN(c2nc(-c3ccccc3)c(C#N)c(=O)[nH]2)CC1 | -8 | 0 | 1 | -39* | 1
NC(=O)c1ccc(NC(=O)COC(=O)c2n[nH]c3ccccc23)cc1 | -10 | -1 | 0 | -2 | 2
COc1cc(F)cc(-c2ccc3c(c2)c(-c2cccs2)c(-c2cc(OC)cc(OC)c2)n3C)c1 | -6 | -1 | 5 | . | 42*
O=C(CSc1ncnc2sc3c(c12)CCCC3)c1ccccc1 | 5 | 4 | 0 | 6 | 0
Cc1cccc(Cc2c(C)nc3c(-c4ccccc4)c(C)[nH]n3c2=O)c1 | -3 | 5 | 2 | 10 | 15
COc1cc(C(=O)NCCc2cn3ccccc3n2)cc(OC)c1OC | -12 | 30* | 0 | 6 | 3
COc1ccc(C(=O)n2nc(-c3ccccc3)nc2N)cc1OC | 1 | -5 | 0 | -34* | 1
Cc1cc(NC(=O)CN2C(=O)c3ccccc3S2(=O)=O)no1 | -4 | 30* | 0 | 18 | 2
Cc1ccc(N2C(=O)CSC2c2cccnc2)c(Cl)c1 (stereo unspecified) | -1 | -2 | -1 | -37* | 2
Cc1nnc2c3ccccc3nc(Nc3ccc(F)cc3Cl)n12 | 2 | 5 | 1 | -1 | 2
O=C(CCNC(=O)Cn1ccc2ccccc2c1=O)NCCCN1CCOCC1 | 4 | -10 | -1 | 16 | 1
COc1ccc(S(=O)(=O)Nc2ccc(-c3cn4c(C)csc4n3)cc2)cc1 | -4 | 2 | -1 | -72* | 1
COc1ccc(CCNC(=O)C2CCC(C(C)(C)C)CC2)cc1OC (stereo unspecified) | -15 | 8 | 0 | -63* | 5
Cc1cc(C)cc(Nc2cc(C(=O)NCCCN(Cc3ccccc3)C(C)C)c3ccccc3n2)c1 | -7 | 5 | 1 | 3 | 4
CC(C(=O)Nc1ncc([N+](=O)[O-])s1)N1C(=O)c2ccccc2S1(=O)=O (stereo unspecified) | -4 | 1 | 1 | -35* | 4
COc1ccc(CNc2ccc(Br)cc2)cc1 | 0 | 5 | 0 | -9 | 4
SMILES | D1 PAM | TRHR enhancer | TRHR agonist | D1 antag | D1 agonist
CN1CCOCCOCCN(C)C(=O)N2CCOCCOCCN(CCOCC2)C1=O | -3 | 1 | 1 | -22 | 2
Cn1c(=O)n(C)c2cc(N3CCOCC3)c(NC(=O)c3ccc(F)cc3)cc21 | 2 | 32* | 0 | 3 | 2
CC(Oc1ccc(F)cc1)C(=O)Nc1ccc(S(=O)(=O)NC2=NCCCCC2)cc1 (stereo unspecified) | 0 | 5 | 4 | -6 | 33*
Cc1ccc(-c2noc(CCCC(=O)Nc3cccnc3)n2)cc1 | -3 | -12 | -1 | -34* | 20
CC(C)N=C(NC#N)SCc1ccc(Br)cc1 | -3 | 3 | -1 | -4 | 2
COc1ccc(C2=NN(c3nc(C(=O)O)cs3)C(O)(C(F)(F)F)C2)c(OC)c1 (stereo unspecified) | 1 | 2 | 0 | 2 | 0
Nc1nc(COc2ccc(F)cc2Cl)nc(N2CCCCC2)n1 | -5 | -4 | -1 | -31* | 1
CN(C)S(=O)(=O)c1cccc(CSCc2cccc(S(=O)(=O)N(C)C)c2)c1 | -8 | 1 | 2 | -36* | 23
CN(C)c1ccc(/C=C(\Cl)c2nc3ccccc3s2)cc1 | -1 | 1 | -1 | -36* | 99*
Cc1ccc(C(=O)N2CCCC2)cc1Br | -6 | -3 | 0 | -7 | 0
COC(=O)CCCC1=CC2=C(c3ccccc3)C(=O)C(C)(OC(=O)C3CCCC3)C(=O)C2=CN1CCc1ccccn1 (stereo unspecified) | 0 | 0 | 0 | -21 | 1
CCOc1cc(C(=S)N2CCOCC2)ccc1OS(=O)(=O)c1ccc(NC(C)=O)cc1 | -5 | -3 | 1 | -33* | 7
O=C(Nc1ccccc1C(=O)O)c1ccc(NC(=O)C2CC2)cc1 | -6 | 11 | 0 | -11 | 1
N#C/C(=C\c1ccc(-c2ccc(Cl)c(C(=O)O)c2)o1)c1nc2ccccc2[nH]1 | 0 | 3 | 26 | 10 | 14
CC(C)OC(=O)CSc1nnc2c(n1)[nH]c1ccc(F)cc12 | 1 | 1 | 1 | 2 | 3
CCN(CC)C1=NC=CC(c2ccccc2)=CC1C (stereo unspecified) | -6 | 2 | 0 | 6 | 4
O=c1c2cc3c(cc2n(Cc2ccccc2)c(=O)n1Cc1nc(-c2ccccc2)no1)OCO3 | -1 | 10 | -1 | 0 | 1
CCCN1CCc2c(sc(NC(=O)c3ccc(S(=O)(=O)N(C)c4ccccc4)cc3)c2C(N)=O)C1 | 6 | 10 | 63* | -20 | 133*
CSC1=NCCN1C(=O)Cc1ccc(-c2ccccc2)cc1 | -10 | 2 | 0 | -40* | 16
CCN(CC)c1ccc(NC(=O)C2CCN(c3nnc(-n4cccc4)s3)CC2)c(C)c1 | 0 | -2 | -1 | -38* | 0
Cn1c(Cn2c(=O)sc3ccccc32)nnc1SCC(=O)NCc1ccco1 | -2 | 1 | 0 | -12 | 2
Nc1cc(S(=O)(=O)N2CCCCC2)ccc1N1CCCCC1 | -6 | 0 | 0 | -21 | 8
Cc1ccc(C(=O)N/C(=C\c2cccs2)C(=O)NCCc2c[nH]c3ccccc23)cc1C | 3 | 3 | 1 | -39* | 2
